From PubChem
Not all results are given here.
aSyn UTR act = Activators via SNCA 5'UTR binding, MLPCN; 300,000 compounds, 7.1% hits; activity score, % (tested at 7.5 µM), hits read low; alpha-synuclein 5'UTR reporter, activators screen; in the data active means activity score below about -60%
* = called active by the depositor.

SMILES	aSyn UTR act
COc1ccccc1/C=N\N=C(\N)c1ccccn1	-175*
COC(=O)Nc1nc(-c2ccccc2)c(C(=O)c2ccc(Cl)cc2)s1	94
CC(=O)Nc1cccc(C(=O)/C=C/c2ccc(/C=C/C(=O)c3cccc(NC(C)=O)c3)cc2)c1	-129*
Cc1cc(C)cc(OCCn2nnc3ccccc32)c1	-126*
O=C(/C=C/c1cccs1)Nc1ccncc1	-126*
COc1cc(/C=N/N2CCOCC2)ccc1OCc1ccccc1	-107*
C/C(=N\NC(=O)c1ccc(F)cc1)c1ccc(NC(=O)Cc2ccccc2)cc1	-75*
Cc1ccc2cccc(OCCCOc3ccccc3F)c2n1	-74*
CCOC(=O)Cc1csc(NC(=O)c2cnc3sc(C)cn3c2=O)n1	-112*
Oc1ccccc1NCC(O)Cn1ccc2ccccc21 (configuration not stated)	-113*
CC(=O)Nc1ccc(-c2csc(NCc3ccccc3)n2)cc1	-75*
COc1ccccc1C(=O)Nc1nnc(-c2ccccc2)s1	-153*
O=C(N/N=C/c1c[nH]c2ccccc12)c1ccc(Cl)cc1	-77*
Cc1ccc(-c2csc(NC(=S)NC(=O)c3cc4ccccc4o3)n2)cc1	-66*
O=C1/C(=C/N(C(=O)c2ccco2)c2ccc(Br)cc2)Sc2ccccc21	-241*
C/C=C/C=C/C(=O)Nc1nccs1	-77*
Cc1cc(-c2ccc(Cl)s2)n[nH]1	-80*
O=[N+]([O-])c1cc([N+](=O)[O-])c2cc3ccccc3nc2c1	-176*
Cc1nc2ccc(NC(=O)COc3ccccc3F)cc2s1	-133*
Cn1c(CO)cnc1SCC(=O)c1ccc(F)cc1	-65*
COc1ccc(OC)c2c1C(=O)C(Cl)=C(Cl)C2=O	-89*
COc1ccc(-n2ncc3c(N4CCCCC4)ncnc32)cc1	101
CSc1ccccc1NC(=S)Nc1cccc(C(F)(F)F)c1	-64*
O=C(CSc1n[nH]c(-c2ccccn2)n1)Nc1ccc(F)cc1	73
Cc1cccc(NC(=O)Cc2noc3ccccc23)c1	-82*
SMILES	aSyn UTR act
Clc1ccc(-c2noc(/C=C/c3ccccc3)n2)cc1	-94*
CCN1CCN(C(=O)c2ccc(-c3nc4ccccc4s3)s2)CC1	-66*
COc1ccc(C2CC(c3cccs3)=Nc3ccccc3S2)cc1 (configuration not stated)	-163*
Cc1ccsc1C(=O)N/N=C/C=C/c1ccccc1[N+](=O)[O-]	-138*
O=C(N=C1N=C2C=CC(Br)=CN2Cc2ccccc21)c1ccc([N+](=O)[O-])cc1[N+](=O)[O-]	-106*
Clc1ccccc1CSc1nnc(-c2ccncc2)o1	-127*
COc1ccc(Nc2nc(N3CCCC3)nc3ccccc23)c(OC)c1	-81*
O=C(N/N=C/c1cc(Br)ccc1O)c1cccc(N2CCCC2=O)c1	68
CCCCNC(=O)C1CCN(Cc2ccc(OCc3ccccc3)c(OC)c2)CC1	-115*
Oc1[nH]c2c(Cl)cc(Cl)cc2c1N=NC(=S)NCC1CCCO1 (configuration not stated)	79
O=C(Nc1ccc2oc(-c3ccncc3)nc2c1)c1cccs1	-114*
CCCCN1C(=O)/C(=C/C=C2\SCCN2C)SC1=S	-121*
Fc1ccc(CSc2ccc(-c3ccco3)nn2)cc1	-153*
COc1ccc2[nH]cc(C(=O)NCCc3ccccc3)c(=O)c2c1	-71*
CC(=O)c1sc(N/N=C2\CC3CC2C(C)C3(C)C)nc1C (configuration not stated)	-101*
CSC1CCCCC1(O)CSc1nc2c(cc1C#N)CCCC2 (configuration not stated)	56
O=S(=O)(Nc1nc2ccccc2nc1N1CCc2ccccc2C1)c1ccc(Cl)cc1	86
CC(=O)c1sc(NC(=O)c2ccc(F)cc2)nc1-c1ccccc1	-95*
COc1cc(O)oc1C=Nc1ccc(C(F)(F)F)cc1	-89*
CCC(=O)NC(=S)Nc1ccc(N2CCOCC2)cc1	-82*
O=C(COc1ccccc1)Nc1nnc(-c2ccc3c(c2)CCCC3)o1	-95*
COc1ccc(NC(=O)COC(=O)c2c(F)cccc2Cl)cc1OC	-110*
CCC(C)NC(=O)CCC(=O)Nc1ccc2nc(N3CCOCC3)cc(C)c2c1 (configuration not stated)	-86*
CCOc1ccc(OCc2cccc(C(=O)O)c2)cc1	84
Cc1ccccc1OCC(O)CNC1CCC(NCC(O)COc2ccccc2C)CC1 (configuration not stated)	99
SMILES	aSyn UTR act
Cc1ccc(NC(=O)CSc2nnc(-c3ccccc3C)o2)cc1C	-89*
O=C(Nc1ccc2oc(-c3ccccc3)nc2c1)c1ccccc1F	-257*
Cc1snc(SCC(=O)c2ccc(F)cc2)c1C#N	-124*
COc1ccccc1-c1nnc(SCc2nc3ccccc3s2)n1C	-109*
Cc1ccc(/C=C/C(=O)c2ccccc2O)cc1	-121*
Cc1nc(C)c(C(=O)Nc2nc3c(C)cccc3s2)o1	-74*
COc1cc(C2=NOC(C(=O)Nc3ccc4c(c3)OCO4)C2)cc(OC)c1OC (configuration not stated)	-64*
CCN(CC)S(=O)(=O)c1cccc(C(=O)Nc2ccc3c(c2)OCO3)c1	-125*
COc1cc(/C=C2/CC/C(=C/c3ccc(O)c(OC)c3)C2=O)ccc1O	-71*
CCS(=O)(=O)c1ccc(N=Nc2ccc(O)c3ncccc23)c(OC)c1	78
Cn1nnc(NC(=O)c2ccc3ccccc3c2)n1	-63*
COc1ccc(-c2cc(C(=O)Nc3ccc(C(N)=O)cc3)c3ccccc3n2)cc1OC	-99*
COc1ccc(CNC(=O)CSCc2ccccc2Cl)cc1	-62*
O=C(Nc1ccc2c(c1)OCCO2)C(=S)NCc1ccccc1	-96*
O=C(Nc1ccc(Cl)c(Cl)c1)c1cccnc1	-102*
COc1ccc(Cn2c(C3CC3)nc3ccc(NC(=O)c4ccco4)cc3c2=O)cc1	-152*
O=C(NC1CCCCCCC1)c1ccc(F)cc1	-197*
CS(=O)(=O)N(CC(=O)Nc1ccccc1C(=O)NCCc1ccccc1)c1ccc2c(c1)OCCO2	-153*
CCCOc1ccc(-c2nnc(N)s2)cc1	-136*
O=C(O)c1cccc(Nc2nc(-c3cc4ccccc4oc3=O)cs2)c1	-98*
CC(/C=C/c1ccc(N(C)C)cc1)=N\N=C1\NC(=O)CC(C(=O)Nc2ccccc2)S1 (configuration not stated)	-73*
Cc1ccnc(NC(=O)c2ccc(Cl)c(S(=O)(=O)N3CCCC3)c2)c1	-132*
Cc1cc(C(=O)O)ccc1N/C=C1\CCCC(C)C1=O (configuration not stated)	-131*
Cc1cc2oc(=O)cc(CN(C)Cc3ccccc3F)c2cc1Cl	-80*
CC(=O)c1c(C)nc(-c2ccccc2)nc1N	-72*
SMILES	aSyn UTR act
O=[N+]([O-])c1cc(O)c2ncccc2c1	70
CN1C(=O)/C(=C2\SC(N3CCCCCC3)=NC2=O)c2ccccc21	-153*
Cc1cc(C(=O)Nc2ccccc2)oc1C	-112*
COc1cccc(C2=NOC(C(=O)N3CCOCC3)C2)c1 (configuration not stated)	-101*
COC(=O)c1sc(NC(=O)c2cc3c(s2)CCCC3)nc1C	-204*
O=C(c1cccs1)c1coc2ccc(O)cc12	-200*
O=C(Nc1cccc2ncccc12)c1ccc([N+](=O)[O-])o1	-169*
COc1cc(OC)cc(C(=O)Nc2ccc(-n3cnnn3)c(C)c2)c1	-93*
CCOC(=O)c1sc2nc3n(c(=O)c2c1C)CCCCC3	-214*
O=[N+]([O-])c1cccc2ccc(/C=C/c3ccc(Cl)cc3)nc12	-149*
Fc1cc(Br)ccc1NC(=S)Nc1ccccc1	-115*
Cn1ncc(SCc2ccccc2)c(Cl)c1=O	-64*
CCN(CC)S(=O)(=O)c1cc(C(=O)Oc2cccc(-c3cnc4ccccc4n3)c2)ccc1Br	-99*
CC(NC(=O)Cn1ncc(Cl)c(Cl)c1=O)C12CC3CC(CC(C3)C1)C2 (configuration not stated)	88
CC1CCCC(C)N1C(=O)C1CC(c2ccc(F)cc2)=NO1 (configuration not stated)	-84*
Cc1ccc(-c2cc(C(=O)NCc3cccnc3)no2)cc1	-90*
CCCCC(=NCCc1c(C)[nH]c2ccc(OC)cc12)C1=C(O)CC(c2ccccc2)CC1=O (configuration not stated)	119
c1coc(CNc2nc3ccccc3s2)c1	-137*
